hcDAF12 agonist = H. contortus DAF-12 activation, primary screen. actives 1.4% (n = 370,000). activation, % at 6.8 µM. HEK293 hcDAF-12 lit1-tk-luc reporter, luminescence; 0% DMSO, 100% Δ7-dafachronic acid. AID 652067;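 active = activation above the mean of all tested compounds plus 3 SD, cut at about 5.5% in these data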
DAX1 inh-1 = DAX1 (NR0B1) inhibition, primary screen | actives 1.1% (n = 370,000) | HEK293T StAR-luciferase reporter, SF-1/DAX-1 repression relief | inhibition, % at 6.8 µM | AID 652010;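 active = inhibition above the mean over all tested compounds plus 3 SD, cut at about 3.6% in these data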;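 note: higher inhibition means more luminescence from relief of DAX-1 repression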
GAA850 FXN act = activators of GAA850 frataxin (FXN) promoter; AID 540364; activation, % at 6 µM; actives 0.56% (n = 360,000); HEK293 lucGAA850 FXN promoter luciferase reporter, 24 h; percent of 10 µM SAHA response;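 active = activation above the average of all compounds screened plus 3 SD, cutoff fixed separately per campaign, cut at about 7.5% in these data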
DAX1 inh-2 = inhibits human nuclear receptor DAX1; inhibition, % at 6.75 µM; HEK293 Gal4-DAX1 luciferase reporter, luminescence; actives 0.99% (n = 340,000); P51843;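 active = inhibition above the mean over all tested compounds plus 3 SD, cut at about 4.2% in these data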;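 note: inhibition shows as a rise in luminescence from relieved DAX1 repression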
Target sequence (P51843 207-470 limits assumed): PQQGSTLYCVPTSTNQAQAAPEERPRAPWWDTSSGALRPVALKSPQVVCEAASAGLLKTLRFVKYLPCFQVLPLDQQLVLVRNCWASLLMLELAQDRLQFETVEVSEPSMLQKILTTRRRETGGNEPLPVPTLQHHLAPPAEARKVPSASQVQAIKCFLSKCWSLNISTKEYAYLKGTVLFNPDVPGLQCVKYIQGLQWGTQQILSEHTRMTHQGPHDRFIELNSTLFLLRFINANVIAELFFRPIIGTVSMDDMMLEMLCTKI
ssDAF12 agonist = S. stercoralis DAF-12 activation, primary screen. HEK293 ssDAF-12/GRIP1 lit1-tk-luc reporter, luminescence; % of 3 µM dafachronic acid response. activation, % at 6.8 µM. actives 1% (n = 370,000). AID 652126;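 active = activation above the mean over all tested compounds plus 3 SD, cut at about 0.9% in these data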
hgDAF12 agonist = hgDAF-12 agonism, primary luciferase screen; HEK293 GAL4-hgDAF12 UAS-luciferase reporter, agonist luminescence; normalized to butyrate control; activation, % at 6.8 µM; actives 1.8% (n = 370,000); AID 687014;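 active = activation above a cutoff set at the mean of all screened compounds plus 3 SD, cut at about 10% in these data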
Hits are given with their value; - = inactive; . = no result given. Compounds with a hit are over-represented: about 4.5% of the library has one in this group of screens.

SMILES	hcDAF12 agonist	DAX1 inh-1	GAA850 FXN act	DAX1 inh-2	ssDAF12 agonist	hgDAF12 agonist
O=C(Nc1cccc(O)c1)c1cc(-c2ccco2)on1	-	-	-	-	-	11.1
CCOC(=O)C1=C(C(=O)OCC)C2N(Cc3ccc(C#N)cc3)c3ccccc3[C@@]23C[C@@H](C(=O)OC)N(S(=O)(=O)c2cccs2)C3=N1 (stereo partly drawn)	-	-	.	.	-	-
CN(C)CCCNC(=O)CC1C[C@H](C(=O)N2CCOCC2)[C@@]2(CCC3CCCC3)c3[nH]c4ccccc4c3CCN2C1=O (stereo partly drawn)	-	3.7	-	4.3	-	-
C/C(=C\C(=O)Nc1cscc1C)C(=O)O	-	-	-	-	1.1	-
O=C(CSc1nc2ccccc2o1)NN=C/C=C/c1ccccc1	-	-	.	.	-	-
COc1cccc(N(C)C(=O)[C@@H](C)[C@@H](O)c2ccc(Cl)cc2)c1	-	-	.	.	-	-
Cc1csc(NC(=O)c2ccc(COc3ccccc3F)o2)n1	-	-	.	.	-	-
COc1cc2ccccc2cc1C(=O)Nc1ccc(N2CCN(C(=O)C(C)C)CC2)cc1	-	-	-	-	-	-
O=C(O)c1ccc(/C=N/Nc2nnnn2-c2ccccc2)cc1	-	-	-	-	1.6	-
Cn1cc(CN2CCCC(CO)(Cc3ccccc3)C2)c2ccccc21 (stereo not drawn)	-	-	-	4.9	-	-
CC(=O)N[C@@H](Cc1c[nH]c2ccccc12)C(=O)OCC(=O)Nc1ccc2c(c1)OCO2	-	-	-	-	-	-
COCCCNC(=O)COc1ccc(Br)cc1Cl	-	-	-	-	-	10.8
CC1(Cc2ccc(OC(F)(F)F)cc2)C(=O)Nc2ccc(S(=O)(=O)NC3CCCCC3)cc21 (stereo not drawn)	-	-	-	.	-	-
CCCOCc1ccc(O)c2ncccc12	-	-	-	-	-	12.3
COc1ccc([C@H]2OC(=O)C[C@H]2C(=O)N2CCCCC2)cc1OC	-	-	.	.	-	-
Cc1ccc2[nH]c(O)c(N=Nc3ccccc3[N+](=O)[O-])c2c1	-	-	-	-	-	-
O=C(/C=C/c1ccc(F)cc1)N1CCc2ccccc2C1	-	3.8	-	-	-	-
C=CCN(Cc1ccc2c(c1)OCO2)C(C#CCCCC)C(C)C (stereo not drawn)	-	.	.	.	-	-
CC(C)c1nnc(NC(=O)COc2ccc3ccccc3c2)s1	-	-	-	-	-	-
COc1ccc2c(c1)CCCN2C(=O)C1CCCN(S(=O)(=O)c2cccs2)C1 (stereo not drawn)	-	-	.	.	-	-
Cc1ccc2nc(CCCc3nc4ccc(C)cc4[nH]3)[nH]c2c1	-	-	-	-	-	-
CNNC(=O)C(=O)NNS(=O)(=O)c1ccccc1	-	-	-	5.8	-	-
C[C@@H]1O[C@@H](n2c3ccc(Cl)cc3c3ccc4c5cc(Cl)ccc5[nH]c4c32)[C@H](O)[C@H](O)[C@H]1O	-	-	.	.	-	-
CCOc1ccc(Cn2nnc(C(=O)NCCc3ccccc3)c2N)cc1	-	-	-	4.4	-	-
O=C(O)c1cccc(N2C(=O)c3ccc4c5c(ccc(c35)C2=O)C(=O)N(c2cccc(C(=O)O)c2)C4=O)c1	-	-	-	-	-	-
SMILES	hcDAF12 agonist	DAX1 inh-1	GAA850 FXN act	DAX1 inh-2	ssDAF12 agonist	hgDAF12 agonist
Cc1ccc(-c2nc(NCCCO)c3ccccc3n2)cc1	-	-	-	-	-	-
Cc1ccc(/C=C/C(=O)c2ccccc2O)cc1	-	-	-	-	-	-
Fc1ccccc1CSc1nnc(-c2cccs2)o1	-	3.7	-	-	-	11
O=C(/C=C/c1ccc(Cl)cc1)NC1CC2CCC1C2 (stereo not drawn)	-	-	-	-	-	11.4
COc1ccc(OCc2cnc(Cl)s2)cc1	-	-	17.3	-	-	-
COC(=O)C1=C(C)N(Cc2ccc(C(F)(F)F)cc2)C(=NCc2ccccc2C(F)(F)F)NC1c1ccccc1 (stereo not drawn)	-	-	.	.	-	-
O=C(C1=NN[C@@H]2C(=O)N(c3cccc(C(F)(F)F)c3)C(=O)[C@H]12)c1cnccn1	-	-	-	7.3	-	-
Fc1ccc(NC(=S)N/N=C/c2ccc(F)c(F)c2)cc1	-	-	-	-	-	-
CCN(CC)c1ccc(C(=S)NCc2ccccc2)cc1	-	-	-	7.3	-	-

Source: PubChem (The Scripps Research Institute Molecular Screening Center)
